Test results from PubChem BioAssay (NCI).
Several values for one entry are separate records, joined by “and”; a condition that tells them apart may be missing. Identical values can stand only once. The panel holds about 83,000 compounds, 20% with a hit somewhere; the sample as a whole holds those more often.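 Assay: single dose, 48 h. Readout: percent growth (0 = no net growth; negative = cell death). Active: <10.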 Activity calls are given as the source filed them.

What was measured:
Experiment in all cases: NCI-60 one-dose screen, 48 h (100 = growth as untreated, 0 = no growth, -100 = all killed)
SR leukemia = conditions: 10 µM unless noted
RPMI-8226 leukemia = test system: RPMI-8226 leukemia
OVCAR-8 ovarian = test system: OVCAR-8 ovarian
OVCAR-5 ovarian = test system: OVCAR-5 ovarian
OVCAR-4 ovarian = test system: OVCAR-4 ovarian
SK-OV-3 ovarian = test system: SK-OV-3 ovarian
IGROV1 ovarian = test system: IGROV1 ovarian
OVCAR-3 ovarian = test system: OVCAR-3 ovarian
HS 578T breast = test system: HS 578T breast
NCI/ADR-RES ovarian = test system: NCI/ADR-RES ovarian
T-47D breast = test system: T-47D breast
BT-549 breast = test system: BT-549 breast
MDA-MB-435 melanoma = test system: MDA-MB-435 melanoma
SW-620 colon = test system: SW-620 colon
MCF7 breast = test system: MCF7 breast
HCT-116 colon = conditions: 10 µM
HCC-2998 colon = conditions: 10 µM

Measured: growth

OCC1OC(n2cnc3c(=S)nc[nH]c32)C(O)C1O (stereo unspecified)
inactive: SR leukemia 112% and 37.9% | RPMI-8226 leukemia; 10 µM 108% and 31.6% | OVCAR-8 ovarian; 10 µM 47.3% | OVCAR-5 ovarian; 10 µM 57% and 85.1% | OVCAR-4 ovarian; 10 µM 91.5% and 46.9% | SK-OV-3 ovarian; 10 µM 113% | IGROV1 ovarian; 10 µM 85.4% | OVCAR-3 ovarian; 10 µM 113% and 47% | HS 578T breast; 10 µM 89.5% and 62.7% | NCI/ADR-RES ovarian; 10 µM 102% and 46.5% | T-47D breast; 10 µM 100% and 57.7% | BT-549 breast; 10 µM 105% and 66.2% | MDA-MB-435 melanoma; 10 µM 106% and 35.3% | SW-620 colon; 10 µM 104% and 76.6% | MCF7 breast; 10 µM 108% and 20.9% | HCT-116 colon 117% and 39.8% | HCC-2998 colon 100% and 45.5%

CCC(C)(C)c1cc(O)c(C(C)(C)CC)cc1O
inactive: SR leukemia 45.1% | RPMI-8226 leukemia; 10 µM 22.3% | OVCAR-8 ovarian; 10 µM 65.9% | OVCAR-5 ovarian; 10 µM 49.2% | OVCAR-4 ovarian; 10 µM 28% | SK-OV-3 ovarian; 10 µM 57.2% | IGROV1 ovarian; 10 µM 64.8% | OVCAR-3 ovarian; 10 µM 37.2% | HS 578T breast; 10 µM 31.9% | NCI/ADR-RES ovarian; 10 µM 39.2% | T-47D breast; 10 µM 60.3% | BT-549 breast; 10 µM 10.7% | MDA-MB-435 melanoma; 10 µM 27.7% | SW-620 colon; 10 µM 31.8% | MCF7 breast; 10 µM 18.4% | HCT-116 colon 16.6%

CS(=O)(=O)OC1CC(n2ccc(=O)[nH]c2=O)OC1COC(c1ccccc1)(c1ccccc1)c1ccccc1 (stereo unspecified)
inactive: SR leukemia 78% | RPMI-8226 leukemia; 10 µM 101% | OVCAR-8 ovarian; 10 µM 104% | OVCAR-5 ovarian; 10 µM 98% | OVCAR-4 ovarian; 10 µM 106% | SK-OV-3 ovarian; 10 µM 106% | IGROV1 ovarian; 10 µM 92% | OVCAR-3 ovarian; 10 µM 100% | HS 578T breast; 10 µM 112% | NCI/ADR-RES ovarian; 10 µM 113% | T-47D breast; 10 µM 96.7% | BT-549 breast; 10 µM 99.4% | MDA-MB-435 melanoma; 10 µM 125% | SW-620 colon; 10 µM 105% | MCF7 breast; 10 µM 97.3% | HCT-116 colon 92.9% | HCC-2998 colon 106%

CC1=CC(C)=Nc2ccc(Cl)cc2N1
inactive: SR leukemia 91.1% | RPMI-8226 leukemia; 10 µM 102% | OVCAR-8 ovarian; 10 µM 102% | OVCAR-5 ovarian; 10 µM 112% | OVCAR-4 ovarian; 10 µM 110% | SK-OV-3 ovarian; 10 µM 98.7% | IGROV1 ovarian; 10 µM 103% | OVCAR-3 ovarian; 10 µM 102% | HS 578T breast; 10 µM 104% | NCI/ADR-RES ovarian; 10 µM 102% | T-47D breast; 10 µM 102% | BT-549 breast; 10 µM 108% | MDA-MB-435 melanoma; 10 µM 107% | SW-620 colon; 10 µM 98.8% | MCF7 breast; 10 µM 101% | HCT-116 colon 100% | HCC-2998 colon 103%

OC(CN1CCCC2CCCCC21)c1cc2ccccc2c2ccccc12 (stereo unspecified)
inactive: RPMI-8226 leukemia; 10 µM 15.8% | OVCAR-8 ovarian; 10 µM 51.6% | OVCAR-5 ovarian; 10 µM 34.2% | OVCAR-4 ovarian; 10 µM 29.1% | SK-OV-3 ovarian; 10 µM 37.7% | IGROV1 ovarian; 10 µM 58.1% | OVCAR-3 ovarian; 10 µM 30.6% | HS 578T breast; 10 µM 26.1% | NCI/ADR-RES ovarian; 10 µM 17.4% | T-47D breast; 10 µM 14.9% | BT-549 breast; 10 µM 46% | MDA-MB-435 melanoma; 10 µM 32% | SW-620 colon; 10 µM 27.1% | HCC-2998 colon 13.5%
active: SR leukemia -36.1% | MCF7 breast; 10 µM 7.24% | HCT-116 colon 1.99%

Cc1cc(NS(=O)(=O)c2ccc(N=Nc3cc(N=Nc4ccc(S(=O)(=O)Nc5cc(C)nc(C)n5)cc4)c4c(NC(=O)C(Cl)Cl)cccc4c3OC(=O)C(Cl)Cl)cc2)nc(C)n1 (tested in a mixture with another compound)
inactive: SR leukemia 103% and 69% | RPMI-8226 leukemia; 10 µM 114% and 101% | OVCAR-8 ovarian; 10 µM 94.8% and 91.7% | OVCAR-5 ovarian; 10 µM 122% | OVCAR-4 ovarian; 10 µM 101% and 94.3% | SK-OV-3 ovarian; 10 µM 103% and 105% | IGROV1 ovarian; 10 µM 104% | OVCAR-3 ovarian; 10 µM 114% and 93.3% | HS 578T breast; 10 µM 111% and 128% | NCI/ADR-RES ovarian; 10 µM 107% and 104% | T-47D breast; 10 µM 101% and 87.1% | BT-549 breast; 10 µM 111% and 99.7% | MDA-MB-435 melanoma; 10 µM 101% and 111% | SW-620 colon; 10 µM 122% and 104% | MCF7 breast; 10 µM 94.4% and 78% | HCT-116 colon 105% and 95.2% | HCC-2998 colon 107% and 111%

CCCC1CCC(=C2C(=O)CCC2=O)O1 (stereo unspecified)
inactive: SR leukemia 96.5% and 78.2% | RPMI-8226 leukemia; 10 µM 119% and 113% | OVCAR-8 ovarian; 10 µM 112% | OVCAR-5 ovarian; 10 µM 96.8% and 97% | OVCAR-4 ovarian; 10 µM 98.2% | SK-OV-3 ovarian; 10 µM 104% and 110% | IGROV1 ovarian; 10 µM 121% | OVCAR-3 ovarian; 10 µM 101% and 94% | HS 578T breast; 10 µM 109% and 97.8% | NCI/ADR-RES ovarian; 10 µM 108% and 106% | T-47D breast; 10 µM 87.8% and 110% | BT-549 breast; 10 µM 86.3% and 106% | MDA-MB-435 melanoma; 10 µM 94.8% and 95.4% | SW-620 colon; 10 µM 105% | MCF7 breast; 10 µM 91.9% and 118% | HCT-116 colon 91.9% and 107% | HCC-2998 colon 104% and 99.1%

O=C(O)COc1ccc(OCC(=O)O)cc1
inactive: SR leukemia 10.3% | OVCAR-8 ovarian; 10 µM 13% | OVCAR-5 ovarian; 10 µM 11% | OVCAR-4 ovarian; 10 µM 21.4% | SK-OV-3 ovarian; 10 µM 11.4% | IGROV1 ovarian; 10 µM 27.4% | OVCAR-3 ovarian; 10 µM 16.7% | HS 578T breast; 10 µM 20.9% | NCI/ADR-RES ovarian; 10 µM 83.3% | BT-549 breast; 10 µM 20.9% | MDA-MB-435 melanoma; 10 µM 30.4% | SW-620 colon; 10 µM 15.1%
active: RPMI-8226 leukemia; 10 µM -15.6% | T-47D breast; 10 µM 5.61% | MCF7 breast; 10 µM 6.66% | HCT-116 colon 9.02% | HCC-2998 colon -34.2%

CCCCCCCCCCCCSC(=NC)NC
-9.44% (active) and 22.6% (inactive): MCF7 breast; 10 µM
inactive: OVCAR-8 ovarian; 10 µM 62.1% and 82% | OVCAR-5 ovarian; 10 µM 57.5% and 84.1% | OVCAR-4 ovarian; 10 µM 31.3% and 71.2% | SK-OV-3 ovarian; 10 µM 51% and 79.1% | IGROV1 ovarian; 10 µM 20.3% and 66.7% | OVCAR-3 ovarian; 10 µM 36.8% and 71.7% | HS 578T breast; 10 µM 81.4% and 93.2% | NCI/ADR-RES ovarian; 10 µM 47.4% and 69.1% | BT-549 breast; 10 µM 45.3% and 86.4%
-25.5% (active) and 32.3% (inactive): SW-620 colon; 10 µM
-15.7% (active) and 43.4% (inactive): MDA-MB-435 melanoma; 10 µM
-7.65% (active) and 49.6% (inactive): T-47D breast; 10 µM
1.94% (active) and 47.4% (inactive): HCT-116 colon
active: SR leukemia -4.45% and -23.7% | HCC-2998 colon -54.8% and -34.7%
-6.03% (active) and 23.3% (inactive): RPMI-8226 leukemia; 10 µM

O=[N+]([O-])C1=C(c2ccccc2)SC=C(c2ccccc2)S1
inactive: RPMI-8226 leukemia; 10 µM 48.6% | OVCAR-8 ovarian; 10 µM 71.4% | OVCAR-5 ovarian; 10 µM 113% | OVCAR-4 ovarian; 10 µM 87.4% | SK-OV-3 ovarian; 10 µM 79.4% | IGROV1 ovarian; 10 µM 76.3% | OVCAR-3 ovarian; 10 µM 73.6% | HS 578T breast; 10 µM 85.7% | NCI/ADR-RES ovarian; 10 µM 78.1% | T-47D breast; 10 µM 51.9% | BT-549 breast; 10 µM 55.3% | MDA-MB-435 melanoma; 10 µM 75.3% | SW-620 colon; 10 µM 62.5% | MCF7 breast; 10 µM 51.6% | HCT-116 colon 67% | HCC-2998 colon 108%
active: SR leukemia 6.09%

CCCCCCCCCCSC(=N)N
active: SR leukemia -25% | RPMI-8226 leukemia; 10 µM -11% | T-47D breast; 10 µM -5.33% | SW-620 colon; 10 µM -5.44% | MCF7 breast; 10 µM 8.06% | HCC-2998 colon -27.2%
inactive: OVCAR-8 ovarian; 10 µM 61.5% | OVCAR-5 ovarian; 10 µM 77.4% | OVCAR-4 ovarian; 10 µM 76.7% | SK-OV-3 ovarian; 10 µM 77.5% | IGROV1 ovarian; 10 µM 46.1% | OVCAR-3 ovarian; 10 µM 67% | HS 578T breast; 10 µM 81.1% | NCI/ADR-RES ovarian; 10 µM 69.3% | BT-549 breast; 10 µM 85.9% | MDA-MB-435 melanoma; 10 µM 30% | HCT-116 colon 23.4%

O=c1ccn(C2CC(O)C(COC(c3ccccc3)(c3ccccc3)c3ccccc3)O2)c(=O)[nH]1 (stereo unspecified)
inactive: SR leukemia 33.2% [100 µM] | RPMI-8226 leukemia; 10 µM 95.8% | RPMI-8226 leukemia; 100 µM 40.2% | OVCAR-8 ovarian; 10 µM 80.7% | OVCAR-8 ovarian; 100 µM 44.9% | OVCAR-5 ovarian; 10 µM 101% | OVCAR-5 ovarian; 100 µM 73.7% | OVCAR-4 ovarian; 10 µM 94.5% | OVCAR-4 ovarian; 100 µM 38.5% | SK-OV-3 ovarian; 10 µM 99.8% | SK-OV-3 ovarian; 100 µM 94.9% | IGROV1 ovarian; 10 µM 99.2% | IGROV1 ovarian; 100 µM 58.1% | OVCAR-3 ovarian; 10 µM 102% | OVCAR-3 ovarian; 100 µM 47.8% | HS 578T breast; 10 µM 89.3% | HS 578T breast; 100 µM 55.7% | NCI/ADR-RES ovarian; 10 µM 85% | NCI/ADR-RES ovarian; 100 µM 44.3% | T-47D breast; 10 µM 84.7% | T-47D breast; 100 µM 25.7% | BT-549 breast; 10 µM 84.2% | BT-549 breast; 100 µM 13.9% | MDA-MB-435 melanoma; 10 µM 76.1% | MDA-MB-435 melanoma; 100 µM 45% | SW-620 colon; 10 µM 99.4% | SW-620 colon; 100 µM 62.2% | MCF7 breast; 10 µM 79.2% | MCF7 breast; 100 µM 16.5% | HCT-116 colon 82.2%
